Data published in the supplement of paper PMC10670038.
Structures can show the parent of a compound that is named as a salt. ± gives the standard deviation of the averaged measurements. In all, about 2,000 compounds were measured (“relative cell viability vs DMSO, compound alone”: median about 1.1, lowest 2% from about 0.29 on). The entries come from a sample that favours the lowest values as a whole.

What follows are molecules tested on TE10 (assay: relative cell viability vs DMSO, compound alone (fraction); TE10 is an esophageal squamous carcinoma line; higher = less cytotoxic). Conditions: 2 µM; 48 h.
Protocol: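 TE10 ESCC cells (1,000/well, 384-well plates) were treated with Selleck bioactive library compounds at 2 uM alone for 48 h. Viability was read by CellTiter-Glo and expressed relative to DMSO wells. Two technical replicates (A, B).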

Row | SMILES | relative cell viability
1 | C[N+]1(C)CCC(=C(c2ccccc2)c2ccccc2)CC1 [Diphemanil Methylsulfate] | 0.918 ± 0.097
2 | OCCOCCN1CCN(C2=Nc3ccccc3Sc3ccccc32)CC1 [Quetiapine Fumarate] | 1.079 ± 0.0073
3 | Cc1cc(/C=C2/SC(=S)NC2=O)c(C)n1-c1cccnc1 [Optovin] | 1.06 ± 0.031
4 | C[C@@H](O)[C@H]1C(=O)N2C(C(=O)OCOC(=O)C(C)(C)C)=C(SC3CN(C4=NCCS4)C3)[C@H](C)[C@H]12 [Tebipenem Pivoxil] | 1.14 ± 0.037
5 | C[C@@]12C[C@@]3(O)O[C@@H](O1)[C@]1(COC(=O)c4ccccc4)[C@H]3C[C@@]12O[C@@H]1O[C@H](CO)[C@@H](O)[C@H](O)[C@H]1O [Paeoniflorin] | 1.04 ± 0.029
6 | CN(C)c1ccc(C(=O)NCCCCCCC(=O)NO)cc1 | 0.627 ± 0.043
7 | CC(C=CC(=O)NO)=CC(C)C(=O)c1ccc(N(C)C)cc1 (stereo unspecified) [Trichostatin A (TSA)] | 0.0876 ± 0.0041
8 | COC1C(O)CC(=O)OC(C)CC=CC=CC(OC2CCC(N(C)C)C(C)O2)C(C)CC(CC=O)C1OC1OC(C)C(OC2CC(C)(O)C(O)C(C)O2)C(N(C)C)C1O (stereo unspecified) [Spiramycin] | 1.11 ± 0.04
9 | C[C@H](CCC(=O)O)[C@H]1CC[C@H]2[C@@H]3[C@@H](O)C[C@@H]4C[C@H](O)CC[C@]4(C)[C@H]3CC[C@]12C [Ursodiol] | 0.96 ± 0.08
10 | COCCCOc1cc(C[C@@H](C[C@H](N)[C@@H](O)C[C@H](C(=O)NCC(C)(C)C(N)=O)C(C)C)C(C)C)ccc1OC [Aliskiren Hemifumarate] | 1.19 ± 0.037
11 | COc1ccc(-c2ccc3c(N4CCOC[C@@H]4C)nc(N4CCOC[C@@H]4C)nc3n2)cc1CO | 0.4942 ± 0.0022
12 | C[C@H](NC(=O)/C(C#N)=C/c1cccc(Br)n1)c1ccccc1 | 1.14 ± 0.032
13 | N#CC(=Cc1ccc(O)c(O)c1)C(=O)NCc1ccccc1 [AG-490 (Tyrphostin B42)] | 1.196 ± 0.001
14 | CCC[C@H](NC(=O)/C(C#N)=C/c1cccc(Br)n1)c1ccccc1 [Degrasyn (WP1130)] | 0.206 ± 0.019
15 | COc1c(C)c(C(=O)c2ccc(N)c(C(=O)O)c2)n2ccccc12 | 1.04 ± 0.041
16 | N#C[C@@H]1C[C@@H]2C[C@@H]2N1C(=O)[C@@H](N)C12CC3CC(CC(O)(C3)C1)C2 [Saxagliptin] | 1.02 ± 0.083
17 | O=C1c2ccccc2-c2n[nH]c3cccc1c23 | 1.27 ± 0.0019
18 | CCN=C1N[C@@H]2[C@@H](O)[C@H](O)[C@@H](CO)O[C@@H]2S1 [Thiamet G] | 1.04 ± 0.037
19 | OCc1ccc(-c2ccc(-c3ccc(CO)s3)o2)s1 | 0.0807 ± 0.0069
20 | Cc1c(Cc2ccc3ccccc3n2)c2cc(F)ccc2n1CC(=O)O | 1.08 ± 0.054
21 | CCOC(=O)[C@H](CCc1ccccc1)N[C@H]1CCCN2CCC[C@@H](C(=O)O)N2C1=O [Cilazapril Monohydrate] | 1.011 ± 0.004
22 | Nc1ncnc2c1ncn2[C@@H]1O[C@H](CO)[C@@H](O)[C@@H]1O [Vidarabine] | 1.08 ± 0.033
23 | Nc1nc(F)nc2c1ncn2[C@@H]1O[C@H](CO)[C@@H](O)[C@@H]1O [Fludarabine] | 0.291 ± 0.0055

Row | SMILES | relative cell viability
24 | Nc1nc(Cl)nc2c1ncn2[C@@H]1O[C@H](CO)[C@@H](O)[C@@H]1F [Clofarabine] | 0.932 ± 0.038
25 | Nc1nc(F)nc2c1ncn2[C@@H]1O[C@H](COP(=O)(O)O)[C@@H](O)[C@@H]1O [Fludarabine Phosphate] | 0.214 ± 0.058
26 | Nc1ncnc2c1ncn2[C@@H]1O[C@H](CO)[C@@H](O)[C@H]1O [Adenosine] | 1.165 ± 0.0028
27 | Nc1nc2c(ncn2[C@@H]2O[C@H](CO)[C@@H](O)[C@H]2O)c(=O)[nH]1 [Guanosine] | 1.06 ± 0.032
28 | CCN(CC)CCOC(=O)c1ccc(N)cc1Cl [Chloroprocaine HCl] | 1.15 ± 0.027
29 | Nc1nc2c(ncn2COC(CO)CO)c(=O)[nH]1 [Ganciclovir] | 1.069 ± 0.0057
30 | O=C(/C=C/N1C[C@H]2C[C@@H]1CN2c1ccccn1)c1ccccc1O | 1.06 ± 0.02
31 | COc1ccc(-n2nc(C(N)=O)c3c2C(=O)N(c2ccc(N4CCCCC4=O)cc2)CC3)cc1 [Apixaban] | 1.1 ± 0.027
32 | Cc1coc2c1C(=O)C(=O)c1c-2ccc2c(C)cccc12 [Tanshinone I] | 1.11 ± 0.051
33 | CO[C@H]1/C=C/O[C@@]2(C)Oc3c(C)c(O)c4c(O)c(c(/C=N/N5CCN(C)CC5)c(O)c4c3C2=O)NC(=O)/C(C)=C\C=C\[C@H](C)[C@H](O)[C@@H](C)[C@@H](O)[C@@H](C)[C@H](OC(C)=O)[C@@H]1C [Rifampin] | 1.049 ± 0.003
34 | COc1cc(-c2ncn(/C=C\C(=O)OC(C)C)n2)cc(C(F)(F)F)c1 | 0.26 ± 0.011
35 | O=C(/C=C\n1cnc(-c2cc(C(F)(F)F)cc(C(F)(F)F)c2)n1)NNc1cnccn1 | 0.2768 ± 0.0027
36 | O=C(/C=C\n1cnc(-c2cc(C(F)(F)F)cc(C(F)(F)F)c2)n1)NNc1ccccn1 [Verdinexor (KPT-335)] | 0.3315 ± 0.0025
37 | O=C(/C=C/n1cnc(-c2cc(C(F)(F)F)cc(C(F)(F)F)c2)n1)N1CC(F)(F)C1 | 0.473 ± 0.06
38 | CCN(CC)CCNC(=O)c1c(C)[nH]c(/C=C2\C(=O)Nc3ccc(F)cc32)c1C [Sunitinib Malate] | 1.11 ± 0.037
39 | CCN(CC)CCNC(=O)c1c(C)[nH]c(/C=C2\C(=O)Nc3ccc(F)cc32)c1C [Sunitinib] | 1 ± 0.095
40 | Cc1[nH]nc2ccc(-c3cncc(OC[C@@H](N)Cc4ccccc4)c3)cc12 | 0.5847 ± 0.0027
41 | C[C@]12CC[C@H](O)CC1=CC[C@@H]1[C@@H]2CC[C@]2(C)C(n3cnc4ccccc43)=CC[C@@H]12 [Galeterone] | 1.06 ± 0.14
42 | CO[C@H]1C[C@@H]2CC[C@@H](C)[C@@](O)(O2)C(=O)C(=O)N2CCCC[C@H]2C(=O)O[C@H]([C@H](C)C[C@@H]2CC[C@H](n3cnnn3)[C@H](OC)C2)CC(=O)[C@H](C)/C=C(\C)[C@@H](O)[C@@H](OC)C(=O)[C@H](C)C[C@H](C)/C=C/C=C/C=C/1C [Zotarolimus(ABT-578)] | 0.888 ± 0.073
43 | CC(=O)Oc1cccc2c1C(=O)c1c(OC(C)=O)cc(C(=O)O)cc1C2=O [Diacerein] | 1.11 ± 0.023
44 | CC1(C)C=C(CN2C/C(=C\c3ccc(F)cc3)C(=O)/C(=C/c3ccc(F)cc3)C2)C(C)(C)N1O | 0.8405 ± 0.0057
45 | C=CC(=O)N1CC(=Cc2ccc([N+](=O)[O-])cc2)C(=O)C(=Cc2ccc([N+](=O)[O-])cc2)C1 | 0.0554 ± 0.0028
46 | CNC(=O)c1c(F)cccc1Nc1nc(Nc2cc3c(cc2OC)CCN3C(=O)CN(C)C)nc2[nH]ccc12 | 1.06 ± 0.052
